Sampled rows, rich in hits. Any-hit rate of the full collection: about 1.5%.
GALK inh: blocks human galactokinase activity; P51570; Purified GALK, Kinase-Glo residual ATP luminescence; Potency, µM (top dose mostly 57.5 µM), for the others: at the highest dose activity change, negative = inhibition, usual class: inhibitors; 0.007% of 270,000 active; AID 1868; note: potency is the fitted concentration of half-maximal effect
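Kinase-Glo Plus luminescence measured ATP left after a 1 h room-temperature reaction. The reaction used 5 nM GALK, 100 uM galactose and 35 uM ATP at pH 8.0 (20 mM HEPES, 5 mM MgCl2, 60 mM NaCl, 1 mM DTT, 0.01% BSA).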
TrxR1 substrate: substrates of rat thioredoxin reductase 1 | O89049 | Potency, µM (titrated, usually from 114 µM), inactives show at the highest dose activity change, negative = substrate turnover | purified TrxR1 substrate turnover, NADPH consumption readout | 0.01% of 390,000 active; note: potency is the fitted concentration of half-maximal effect; nearly all actives have a fitted effect of over 50% in size
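Rat TrxR1, dispensed at 90 nM, was prereduced with 400 uM NADPH (final) for 5 min at ~22 deg C, then incubated with compound 15 min before 400 uM selenite. A first-read NADPH fluorescence drop versus no-compound background flagged substrates.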
USP1-UAF1 inh: inhibitors of human USP1/UAF1 deubiquitinase; Potency, µM (doses to about 57.1 µM), for inactives: at the top dose activity change, negative = inhibition, usual class: inhibitors; O94782; recombinant USP1/UAF1, Ub-Rhodamine cleavage fluorescence; 0.23% of 390,000 active; AID 743255; note: potency is the fitted concentration of half-maximal effect; nearly all actives have a fitted effect of over 60% in size
Target sequence (O94782 whole entry, looked up): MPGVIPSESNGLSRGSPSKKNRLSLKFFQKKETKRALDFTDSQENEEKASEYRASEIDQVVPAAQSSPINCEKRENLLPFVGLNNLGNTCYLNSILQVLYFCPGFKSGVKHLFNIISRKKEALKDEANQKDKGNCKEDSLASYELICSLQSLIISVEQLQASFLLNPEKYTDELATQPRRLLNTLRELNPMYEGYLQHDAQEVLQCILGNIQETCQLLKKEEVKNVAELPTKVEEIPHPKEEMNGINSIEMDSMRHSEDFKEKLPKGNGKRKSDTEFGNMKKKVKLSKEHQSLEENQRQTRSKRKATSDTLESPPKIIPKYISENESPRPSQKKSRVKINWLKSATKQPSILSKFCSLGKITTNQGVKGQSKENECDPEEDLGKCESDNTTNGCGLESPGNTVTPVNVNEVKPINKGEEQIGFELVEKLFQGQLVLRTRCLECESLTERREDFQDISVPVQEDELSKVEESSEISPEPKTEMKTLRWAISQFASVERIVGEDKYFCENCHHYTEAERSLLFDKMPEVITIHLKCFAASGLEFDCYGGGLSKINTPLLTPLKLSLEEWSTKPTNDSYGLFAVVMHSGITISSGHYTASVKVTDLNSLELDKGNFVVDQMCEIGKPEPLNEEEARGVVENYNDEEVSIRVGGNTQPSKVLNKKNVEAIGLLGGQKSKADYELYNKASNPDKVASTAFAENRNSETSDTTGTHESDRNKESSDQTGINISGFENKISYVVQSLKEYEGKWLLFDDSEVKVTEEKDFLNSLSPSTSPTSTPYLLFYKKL
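In this screen, compounds sit with the deubiquitinase complex (1nM) for 15 min at room temperature before Ub-Rho is added at 150nM final. Fluorescence rise is then followed for 6 reads every 60 seconds.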
rTrxR1 inhibitor: blocks rat thioredoxin reductase 1; recombinant rTrxR1, NADPH fluorescence consumption, selenite substrate; Potency, µM (top dose mostly 114 µM), without a hit: top-dose activity change, negative = inhibition, usual class: inhibitors; 1% of 390,000 active; note: potency is the fitted concentration of half-maximal effect; nearly all actives have a fitted effect of over 65% in size
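Rat TrxR1 (90 nM in the dispensed reagent) was pre-reduced with 400 uM NADPH for 5 min at room temperature, then incubated with compound for 15 min. After 400 uM selenite was added, NADPH fluorescence (Ex 340/Em 450 nm) was followed for 8 min.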
Coupling enz: inhibits coupling enzyme system, counter-screen for aldolase hits; 0.67% of 290,000 active; coupling enzyme system counterscreen, AmpLite Red fluorescence; activity change, negative = inhibition, % at 58.2 µM, hits read low; in the data active = activity change below about -30%
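Fluorescence at 525 nm excitation and 598 nm emission measured inhibition of the coupled detection system without aldolase. Compounds (at 57.5 uM final) were preincubated 10 min at room temperature with coupling enzyme reagent before a 20 min substrate/AmpLite Red step.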
An asterisk follows results filed as active; ? = inconclusive; · = no result shown; [ ] = remark or other dose. Unless noted, calls come from the whole dose curve; as a rule, active = well fitted curve in the direction sought with a large enough effect; inconclusive = small, poorly fitted or top-dose-only effect, or another doubt; inactive = no such curve, though single readings can be large; an effect the other way counts as inactive or inconclusive. % is set by controls: 0 for no effect and ±100 for the full control effect.

SMILES	GALK inh	TrxR1 substrate	USP1-UAF1 inh	rTrxR1 inhibitor	Coupling enz
COC(=O)C1=C(C)N(Cc2ccccc2)[C@]23O[C@](C(=O)OC)(C(=O)N2C1c1ccccc1)C(c1ccccc1)C3C(=O)c1ccccc1 (stereo not given in full)	·	·	·	·	-1
S=c1nc[nH]c2n[nH]nc12	·	-3%	·	-5%	·
CCOC(=O)CCc1c(C)n[nH]c1C	1%	0%	-16%	13%	3
CC(C)CN=Cc1c(O)c([N+](=O)[O-])cc2oc3c(c12)CCCC3	1%	-15%	1%	-23%	-32*
Cc1ccc(CNC(=O)CS(=O)Cc2nc(-c3cccs3)oc2C)cc1 (stereo not given)	0%	6%[57.1 µM]	-12%	?	-1
COc1cc(NCCCCCCCN)c2ncccc2c1	1%	-16%	?	-23%	-37*
CCCCn1c(=O)[nH]c(=O)c2c1nc(Cn1ncc(Cl)c(Cl)c1=O)n2CCC	-3%	11%	-20%	50µM*	2
CN(C)c1ccc2c(-c3ccccc3)c3ccc(=[N+](C)C)cc-3oc2c1	·	·	·	·	20
Cc1ccc(C2=C/C(=C/c3cccnc3)C(=O)O2)c(C)c1	-2%	1%	-15%	-19%	-35*
O=C(C[N+]1(CCc2ccccc2)CCOCC1)c1ccccc1	·	7%	·	13%	·
COc1cc(CNc2ccc(N3CCCC3)cc2)ccc1OCc1ccccc1F	0%	-13%	?	10µM*	0
Cn1ncc(S(=O)(=O)Cc2ccccc2)c(Br)c1=O	·	21%[57.1 µM]	·	0.95µM*	·
Cc1cc(C)c2sc(N(CCN(C)C)C(=O)CCS(=O)(=O)c3ccccc3)nc2c1	-7%	-1%	-24%	?	1
CCCCCN(CCCCC)c1ccc(/C=C/c2ccnc3ccccc23)cc1	·	-16%	·	-19%	·
NC(=NCCc1c[nH]c2ccccc12)NS(=O)(=O)c1ccc(F)cc1	-1%	-4%	-1%	0%	-2
O=C(NCCCN1CCOCC1)c1sc2cc([N+](=O)[O-])ccc2c1Cl	0%	0%[57.1 µM]	-15%	-14%[57.1 µM]	-60*
Cn1cnc([N+](=O)[O-])c1S(=O)(=O)c1cccc(Cl)c1	-2%	-4%	-9%	?	-2
COc1ccc(C2NC(c3ccc4c(c3)OCO4)=CC(c3ccccc3O)N2)cc1OC (stereo not given)	·	-2%[0.0914 µM]	·	-15%	·
O=C(c1ccc(Br)o1)N1CCC(c2nc3ccccc3[nH]2)CC1	·	-3%	-10%	45µM*	·
COc1cc2c(cc1OC)C1=C(C#N)COCN1CC2	3%	20%	-9%	13µM*	-11
CCN1C(=O)CC(Sc2ccccc2C(=O)O)C1=O (stereo not given)	0%	7%	0%	-4%	0
Cc1ccc(-n2c(N)c(C(=O)N3CCN(C)CC3)sc2=S)cc1	1%	-13%	-16%	-16%	-34*
COc1ccc(CN2C(=O)/C(=C/c3ccc(-c4ccc(Cl)c(C(=O)O)c4)o3)SC2=S)cc1	-1%	·	·	·	2
N#C/C(=C\c1ccc(N2CCCCC2)o1)C(N)=O	2%	-4%[57.1 µM]	?	-6%[57.1 µM]	0
CS(=O)(=O)n1nc(OC(=O)c2cc(Br)ccc2Cl)cc1N	8%	0%	-8%	6.3µM*	-1
SMILES	GALK inh	TrxR1 substrate	USP1-UAF1 inh	rTrxR1 inhibitor	Coupling enz
CCOC(=O)c1c(-c2ccc(C)o2)csc1NC(=O)CSc1nnnn1-c1ccccc1	-1%	10%	-9%	2.8µM*	-3
CNc1ccc(Br)cc(C(=O)/C=C/c2cccc(Cl)c2Cl)c1=O	5%	5%	?	11µM*	-11
C1=C(c2ccccc2)CCN(c2nc3ccccc3n3cnnc23)C1	2%	14%	-14%	4µM*	0
CC(NC(=O)Nc1ccc(O)cc1)(C(F)(F)F)C(F)(F)F	-3%	-8%	?	-19%	-33*
N.N.O=C(O)C1(C(=O)O)CCC1.[Pt+2]	·	14%[57.1 µM]	·	0.95µM*	·
C/C(CCC(=O)OC[C@@H]1O[C@H](C#Cc2ccccc2)C=C[C@@H]1Oc1ccc(C)cc1)=N/O[C@@H](C)c1cn([C@H]2COC[C@H]2O)nn1	·	·	·	·	-4
